This is one part of a sample in which hits are shown more often than they occur.
Tgondii IFNg: T. gondii growth inhibition with IFN-gamma, primary screen, cell-based; activity change, negative = inhibition, % (test concentration not listed); AID 1259416, 2018; 69,000 compounds, 3.8% hits; Toxoplasma gondii growth in IFN-gamma-treated host cells; hits give low values; in the data active = activity change below about -70%, passing the limit was not always enough;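 note: host cells are HeLa cells infected with Toxoplasma gondii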
The depositor's hits bear a star; i = inactive; ! = not active in a repeat.

SMILES	Tgondii IFNg
CCOC(=O)c1cccc(P(C)(C)=O)c1	14.1
Cc1ccc2[nH]cc(CCNC(=O)c3sc4ncccc4c3-n3cccc3)c2c1	371.0
COc1ccc(-c2nc3c(s2)CN(C(=O)Nc2cc(C)cc(C)c2)CC3)cc1	-30.9
FC(F)(F)c1ccc2nc(SCc3cc(Cl)cc4c3OCOC4)[nH]c2c1	-80.7*
Cc1oc(-c2ccccc2)nc1CSc1nc2c(c(=O)[nH]1)CN(Cc1ccccc1)CC2	-36.3
O=C1CCC2(CCCO2)CCN1Cc1noc(-c2ccco2)n1 (stereo not given)	-3.4
COc1ccccc1C(=O)Nc1ccc2c3c(cccc13)CC2	-101.7*
CNC(=O)c1ccc(-c2nc(CN3CCN(S(=O)(=O)c4ccc(OC)cc4)CC3)c(C)o2)cc1	13.6
COc1cccc(CNC(=O)c2cncc(OC(C)C)c2)c1	6.1
CCOC(=O)c1nc(NCCc2ccc(C)cc2)c2ccccc2n1	-72.5*
CC(C)CCn1c(=O)n(CCn2cccc2)c2cc(C(=O)O)cnc21	0.5
COCCN1C(=O)CO[C@H]2CN(S(=O)(=O)c3ccccc3)C[C@@H]21	-18.6
CC(=O)NC[C@@H]1[C@@H](c2ccc(C#Cc3ccccc3F)cc2)[C@@H](CO)N1C(C)=O	-9.2
COc1ccc(S(=O)(=O)N2CC[C@@H]3[C@H]2c2cc(Br)ccc2N[C@@H]3CO)cc1	14.9
CC1CCc2cc(F)ccc2N1C(=O)CSc1ncc(-c2ccccc2)n1C1CCCC1 (stereo not given)	-80.1*
CN(C)C(=O)N1CCCn2cnc(CN3CCCC3=O)c2C1	-50.4
CCOC(=O)c1nc(NCc2ccc3c(c2)OCO3)c2ccccc2n1	9.2
COc1ccc(C(=O)Nc2ccc(-c3nc(-c4ccccc4)co3)cc2)cc1OC	8.4
CC(C)c1nccc(CN2CCN(c3ncnc4ccccc34)CC2)n1	-48.2
Cc1nc(-c2cccnc2)nc(N2CCCN(c3ccc(C(F)(F)F)cn3)CC2)c1Cl	-97.9*
C/C=C/CC(C)C(O)C1C(=O)NC(CC)C(=O)N(C)CC(=O)N(C)C(CC(C)C)C(=O)NC(C(C)C)C(=O)N(C)C(CC(C)C)C(=O)NC(C)C(=O)NC(C)C(=O)N(C)C(CC(C)C)C(=O)N(C)C(CC(C)C)C(=O)N(C)C(C(C)C)C(=O)N1C (stereo not given)	-37.3
COc1ccc(C(=O)N(c2ccc(Cl)cc2)C2(C(=O)NCc3ccccc3)CCN(C(C)=O)CC2)cc1	68.8
COc1ccc(CC(=O)N2CCC3(CC2)Nc2cc(OC)ccc2-n2cccc23)cc1	51.2
COc1cccc(S(=O)(=O)Nc2ccc3c(c2)C(=O)N(C)C[C@H](OC)[C@H](C)CN(Cc2ccccc2F)[C@H](C)CO3)c1	-57.4
c1ccc(CCNc2nnns2)cc1	-97.3*
SMILES	Tgondii IFNg
COc1ccc(CNc2nc(-c3nnc(-c4cccc(C)c4)o3)nc3ccccc23)cc1	108.8
Cc1cc(OC(=O)c2nn(-c3ccccc3)nc2C)n(-c2ccccc2)n1	82.8
C=CC(=O)N1CCC2(CCC(=O)N2CCN2CCCC2)CC1	-5.9
COc1ccccc1-c1ccccc1[C@@H]1[C@@H](C#N)N(C(=O)CN(C)C)[C@H]1CO	-15.6
Cc1cccc(NC(=O)Cn2c(=O)cc(C(=O)N3CCCCC3)c3ccccc32)c1C	14.7
C/C=C/c1ccc(C2[C@H]3CNC[C@@H]2N3C(=O)NC2CCCCC2)cc1 (stereo not given in full)	-76.2*!
COc1cccc(-c2ccc3c(c2)O[C@H](CN(C)Cc2cccnc2)[C@H](C)CN([C@@H](C)CO)S3(=O)=O)c1	-38.9
CCOCCCNC(=O)c1nc(Nc2ccc(C)cc2)c2ccccc2n1	-54.7
Cc1noc(CCC(=O)Nc2cccc(-n3cccn3)c2)n1	9.6
CCCCCOc1ccc(C(O)C(CN2CCCC2)c2ccccc2)cc1 (stereo not given)	-91.2*
CCOC(=O)c1[nH]ncc1-c1cncn1CCn1nc(C)c(C)c1C	-2.7
CC(=O)c1ccc(N2CCCC(CO)(CCc3ccccc3)C2)nc1 (stereo not given)	2.6
Cc1ccc2c(c1)NC1(CCN(S(=O)(=O)c3ccc(NC(=O)CC(C)C)cc3)CC1)c1cccn1-2	26.3
Cc1ccc(Nc2nc(C(=O)Nc3ccc4c(c3)OCCO4)nc3ccccc23)cc1	-56.0
Cc1cc(C)n(-c2nnc(SCC(=O)Nc3ccccc3)c3ccccc23)n1	2.8
CCC(NC(=O)Cn1ccnc1-c1ccccc1)c1ccc(F)cc1 (stereo not given)	29.4
CCOC(=O)c1nc(C)nc(Sc2ccc(Cl)cc2)c1C	10.7
c1ccc(Cn2ncc3c2ncn2c(CSc4nc5ccccc5o4)nnc32)cc1	12.5
CCc1ccc(NC(=O)N2CCC3(CC2)OC(C(=O)NCC(C)C)Cn2ccnc23)cc1 (stereo not given)	60.3
C=CC(=O)Nc1cccc(Nc2nc(Nc3ccc(Oc4ccnc(C(=O)NC)c4)cc3)ncc2F)c1	-77.9*
COCCn1c(COc2ccc(Cl)cc2)nc2ccccc21	71.3
Cc1ccc(-c2nc(Cn3nnc(-c4nc(-c5ccc(OCC(C)C)cc5)no4)c3C)c(C)o2)cc1	-11.3
CCCNC(=O)N[C@@H]1C=C[C@@H](CC(=O)N2CCN(C)CC2)O[C@@H]1CO	29.2
O=C1C(Cl)=C(NCCN2CCOCC2)C(=O)c2ncccc21	-80.3*
Cc1ccc2c(c1C)-n1cccc1C1(CCN(S(=O)(=O)c3ccc(C(C)C)cc3)CC1)N2	11.0
SMILES	Tgondii IFNg
Cc1ccc(-c2noc(-c3nnn(Cc4nc(-c5ccccc5)oc4C)c3C)n2)cc1	1.5
O=C1CCC2(CCCO2)CCN1Cc1nccn1Cc1ccccc1 (stereo not given)	53.1
CNC(=O)c1cc(=O)n(CC(=O)Nc2ccc(F)cc2F)c2ccccc12	12.5
Cc1cnc2c(C(=O)NC(c3ccncc3)c3ccccc3C)cnn2c1 (stereo not given)	-1.5
COc1cc2c3cc1Oc1cc(ccc1O)C[C@@H]1c4c(cc(OC)c(O)c4Oc4ccc(cc4)C[C@@H]3N(C)CC2)CC[N+]1(C)C	11.2
CCOc1ccccc1CNC(=O)Cn1ncc2c(N3CCN(c4ccccn4)CC3)ncnc21	76.1
CN(NC(=O)CC(=O)NN(C)C(=S)c1ccccc1)C(=S)c1ccccc1	-64.4
N#Cc1cccc(NC2COC3(CCN(C(=O)NC4CC4)C3)C2)n1 (stereo not given)	-35.6
CCc1nc(OCC(=O)Nc2c(C)cc(C)cc2C)c2ccccc2n1	9.3
CC(=O)c1c(C)nc(-c2ccc(C(F)(F)F)cc2)nc1SCc1ccccc1	-77.8*
O=c1[nH]n(CCO)c(=O)c2cc(Cl)c(Cl)cc12	-49.1
CCC(C)NC(=O)c1nc(-c2ccc(C)cc2)n2c1CCCCC2 (stereo not given)	-92.1*
COc1cc(C(=O)NCc2ccc(-c3nn(C)cc3-c3ccncc3)cc2)nc(OC)n1	-101.6*
COc1ccnc(-c2cccc(OC)c2OC)n1	5.7
CN(C)CCOCC1CN(C(=O)CC2C=CCC2)Cc2nnn(C)c21 (stereo not given)	-56.1
Cc1ccc(C(=O)N2C[C@H](N(C)C)C[C@H]2C(=O)O)cc1NC(=O)C(C)(C)C	3.5
CC(=O)NCC(=O)N1[C@@H]2CC[C@H]1c1ccc(Nc3ncc(C(F)(F)F)c(NC4CCC4)n3)cc12	-73.9*
COc1ccc(-c2nc(Nc3ccc(F)cc3)c3ccccc3n2)cc1	-28.4
Cc1nc([C@@H]2C[C@@H]3CN(C(=O)c4sccc4C)C[C@@H]3O2)n[nH]1	-16.8
COc1cccc(-c2cccc(CN3C[C@H]4C[C@H](O)[C@H](O)C[C@H]4C3)c2)c1	-46.7
CN(Cc1ccncn1)C(=O)c1nn(C)c(=O)c2ccccc12	2.1
CCCS(=O)(=O)Nc1ccc(F)c(C(=O)c2c[nH]c3ncc(-c4ccc(Cl)cc4)cc23)c1F	-78.6*
CCOC(=O)C1CCN(C(=O)c2nn(-c3ccccc3)nc2C)CC1	-4.9
